Rows were chosen to be rich in hits. Some 3.5% of all compounds tested hit in one or more screens of this group.
FBW7 activator: activators of human E3 ligase FBW7. Q969H0. AlphaScreen FBW7–phospho-cyclin E peptide binding, activator screen. normalized activity (activation), % at 26.1 µM. 650,000 compounds, 0.13% hits. AID 1259310; in the data active means normalized activity above about 1.9%;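 further: purified mutant Fbw7 with reduced substrate affinity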
TEAD-YAP inh: TEAD-YAP interaction inhibition; HEK-TIYL cells, TEAD-Gal4/YAP UAS-luciferase luminescence; inhibition, % at 9.12 µM; 640,000 compounds, 1.4% hits; in the data active means inhibition above about 32%;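 further: 0% = median of test compound wells and 100% = reference inhibitor wells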
GPR151 activ: activators of human GPR151 | PathHunter beta-arrestin GPR151 cells, luminescence | activation, % at 11.2 µM | 650,000 compounds, 1% hits | AID 1508602; in the data active means activation above about 4.9%;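 further: 0% = median of compound wells and 100% = cells with positive control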
MITF primary: blocks human microphthalmia-associated transcription factor. O75030. AlphaScreen MITF homodimerization, bead proximity signal. inhibition, % at 2.6 µM. 650,000 compounds, 0.91% hits; in the data active means inhibition above about 50%;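 further: 0% = vehicle wells with protein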
GPR151 confirm: confirmation of human GPR151 activators; AID 1508609; GPR151 PathHunter beta-arrestin cells, luminescence, 90 min; % of EA-reagent control over plate median; shares compounds with GPR151 activ; 6,700 tested, under 10 active; activation, % at 11.2 µM;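 active means mean percent activation across replicates above the confirmation screen cutoff of 4.91%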
GPR119 ag: activates human GPR119 in a GPR151 counter-screen; GPR119 PathHunter beta-arrestin cells, luminescence, 90 min; 0 = compound-well median, 100 = enzyme-acceptor control; 6,700 compounds, 0.3% hits; shares compounds with GPR151 activ; activation, % at 11.2 µM;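 active means mean percent activation in the counterscreen above 29.09%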;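 further: counterscreen on off-target GPR119 to flag nonselective hits from the GPR151 activator screen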
Target sequence (Q8TDV5 whole entry, looked up): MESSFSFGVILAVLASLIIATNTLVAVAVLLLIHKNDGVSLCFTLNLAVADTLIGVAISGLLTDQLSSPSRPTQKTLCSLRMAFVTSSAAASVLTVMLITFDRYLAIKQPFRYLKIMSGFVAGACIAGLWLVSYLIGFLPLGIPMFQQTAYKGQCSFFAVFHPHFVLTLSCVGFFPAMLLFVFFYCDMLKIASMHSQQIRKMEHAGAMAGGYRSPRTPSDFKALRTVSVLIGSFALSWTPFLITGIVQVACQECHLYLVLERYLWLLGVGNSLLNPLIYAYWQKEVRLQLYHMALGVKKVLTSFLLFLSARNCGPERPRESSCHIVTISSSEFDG
Active calls of the source: *; / = no result shown; ! = not active in a repeat.

SMILES	FBW7 activator	TEAD-YAP inh	GPR151 activ	MITF primary	GPR151 confirm	GPR119 ag
FC(F)(F)c1ccc(Cn2cnc3c(Nc4ccccc4)nc(Nc4ccccc4)nc32)cc1	0	5	6.2*	7	0	4
CCCNc1nc(-c2ccc(OC)nc2)nc2nc[nH]c12	0	14	3	-3	/	/
Cc1ccc2onc(CNC(=O)N3CCCC(C)C3)c2c1 (stereo not drawn)	0	-19	6.9*	-10	1	0
CCN(CC)c1nc(NCc2cccc(C(F)(F)F)c2)nc(NCc2ccc3c(c2)OCO3)n1	0	-6	6.4*	7	0	-10
CCOc1ccccc1NC(=O)c1sc2nc3cc(OC)c(OC)cc3cc2c1N	0	-6	-1	12	/	/
Cc1nc(SCC(=O)NC(=O)NCc2ccco2)c2c(-c3cccs3)csc2n1	0	2	5.0*	11	1	4
COC(=O)CN1C(=O)S/C(=C/c2cc(Cl)cc(OC)c2O)C1=O	0	-4	5.2*	7	-1	-7
COc1cccc(-c2ccc(OCCCc3ccccn3)nc2)c1	0	-40	5.8*	6	0	3
COc1ccc(CNC(=O)CCCn2cccc2)cc1	0	-15	8.2*	8	2	6
O=C(c1ccco1)N1CCN(c2nccn3c(-c4cccc(Cl)c4)cnc23)CC1	0	-1	6.9*	18	1	21
Cc1ccccc1N/C(N)=N/c1nc(C(F)(F)F)cc(=O)[nH]1	0	4	8.2*	11	1	8
CC(C)CCOc1ccc(/C=N/n2cnnc2)cc1	0	1	0	-1	/	/
O=C(COc1ccc(Cl)cc1Cl)Nc1ncn[nH]1	0	42*	6.6*	13	3	-13
Fc1ccc(Cn2nnnc2C(c2ccc3ncccc3c2)N2CCCC2)cc1 (stereo not drawn)	0	-7	1	-6	/	/
Nc1ccc2nc(-c3ccc(N=Cc4cc([N+](=O)[O-])cc([N+](=O)[O-])c4O)cc3)[nH]c2c1	0	2	7.0*	1	0	3
O=C1CC(=O)Nc2cc(S(=O)(=O)NCC3COc4ccccc4O3)ccc2N1 (stereo not drawn)	0	5	5.0*	6	0	3
COc1cc(/C=c2/sc3nc4c(C)cc(C)cc4n3c2=O)cc(Br)c1O	0	-5	-1	20	/	/
COc1ccc(S(=O)(=O)N2CC(C(=O)O)Oc3ccccc32)cc1 (stereo not drawn)	0	1	4	-10	/	/
CCOC(=O)c1cc(NC(=O)CSc2nc3ccccc3s2)cc(C(=O)OCC)c1	1	-10	-2	-8	/	/
CCOc1ccc2[nH]c(C)c(CN(C)C)c(=O)c2c1	0	-4	6.8*	-1	0	4
O=C(NCCSC1CCCCC1)Nc1ccccc1	0	1	5.1*	-10	-1	-18
CC(NCc1cc(Br)ccc1OCC(N)=O)C12CC3CC(CC(C3)C1)C2 (stereo not drawn)	0	24	7.6*	2	-1	-18
CCCCCCC1CCC(c2noc(-c3ccccc3Cl)n2)CC1 (stereo not drawn)	0	5	2	-4	/	/
CCCS(=O)(=O)N1CCN(Cc2ccc(OC)cc2)CC1	0	-6	2	47	/	/
COc1ccc(CN2CCN(C(=O)c3ccc(F)cc3)CC2)c(OC)c1	0	-3	-1	48	/	/
SMILES	FBW7 activator	TEAD-YAP inh	GPR151 activ	MITF primary	GPR151 confirm	GPR119 ag
Cc1cc(NCCN2CCOCC2)nc(Cl)n1	0	-2	6.2*	2	-1	-9
O=C(Nc1c(C(=O)c2ccc(Cl)cc2)oc2ccccc12)c1ccncc1	0	-1	-1	6	/	/
COc1ccc2c(c1)CC(C(=O)Nc1ccc(-c3ccnc(N)n3)cc1)CO2 (stereo not drawn)	14*	4	5.2*	-14	1	9
CCCCSCCCNC(=O)c1ccc(N2CCCC2=O)cc1	0	-14	1	-7	/	/
O=[N+]([O-])c1ccc(O)cc1CN1CCN(C/C=C/c2ccccc2)CC1	0	5	1	1	/	/
CN(C)c1ccc(C2OCC3(CO2)COC(c2ccc(N(C)C)cc2)OC3)cc1 (stereo not drawn)	0	-4	1	4	/	/
O=C(Cn1c(-c2cccnc2)nc2ccccc21)N1CCCCCC1	0	10	5.6*	-4	0	2
COc1ccc(CCNc2cc(C)nc(Nc3ccc4ncccc4c3)n2)cc1	0	47*	7.0*	7	1	20
O=C(NC(=S)Nc1ccc(-c2nc3ccccc3o2)cc1)c1cncc(Br)c1	0	-15	6.1*	4	0	15
COc1cc(C(=O)NNC(=O)CCN2CCCCC2)cc(OC)c1OC	0	9	4.9*	-16	-1	-14
Cc1ccc(NC(=O)C2(c3ccccc3)CCC(=O)C2C)cc1 (stereo not drawn)	0	-13	-1	0	/	/
Cc1ccccc1N(CC(=O)NC(C)(C)C)C(=O)CCC(=O)Nc1nccs1	0	0	5.7*	8	-1	-12
Clc1cc(Cl)c2c(c1)C1C=CCC1C(c1ccccc1)N2 (stereo not drawn)	0	10	0	12	/	/
O=C(NC1CC1)c1cncc(-c2cccs2)c1	0	-7	0	18	/	/
CC(=O)Nc1ccc(NC(=O)C(CC(C)C)N2Cc3ccccc3C2=O)cc1 (stereo not drawn)	0	5	3	7	/	/
COc1ccc(CNC(=O)c2noc(C)c2[N+](=O)[O-])cc1	0	9	5.0*	8	0	5
CCCCNC(=O)/C(=C/c1ccco1)NC(=O)c1ccccc1I	0	10	9.2*	6	0	-9
CNc1nc(-c2ccc3c(c2)CCN3C(C)=O)c(C)s1	1	-47	1	22	/	/
C=CCOC(=O)c1cc(-c2ccc(/C=N/Nc3nn[nH]n3)o2)ccc1Cl	0	-21	5.0*	15	1	3
Cc1ccc(C(=O)N/C(=C/c2ccc(-c3ccc(Cl)cc3)o2)C(=O)NCc2ccccc2)cc1	0	-5	-1	3	/	/
Cn1ccnc1N1CCN(C(=O)c2cccc(F)c2)CC1	0	5	5.1*	9	-1	-12
O=C(CCC1CCN(C(=O)C2=CCCC2)CC1)NCC1CCCO1 (stereo not drawn)	0	2	4	10	/	/
CCCSc1nc2c(c(=O)[nH]1)C(c1ccc(C)o1)C1=C(CCCC1=O)N2 (stereo not drawn)	0	-6	-1	6	/	/

High-throughput results as filed in PubChem.
